Bioassay records as filed in PubChem.
Shown is part of a subset that was picked to be rich in hits.
mHTT-CaM PPI inh = disrupts binding of mutant huntingtin to calmodulin | P42858 | AlphaScreen His-mHTT/GST-CaM binding, luminescence | inhibition, % at 15 µM | 190,000 tested, 3.6% active | AID 1671202;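 also: 0% = both proteins with DMSO and 100% = one protein alone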
Pf apPOL block = Pf-apPOL DNA polymerase inhibition | Recombinant Pf-apPOL, molecular beacon fluorescence, 1.5 h | inhibition, % at 10 µM | 210,000 tested, 0.25% active | AID 1794808
The depositor's hits bear a star. Rule as the data show it: active = inhibition above about 50%; inactive = the rest.

What do the screens show for `Cc1cc(Br)cc2c1NC(=O)C2(O)N1CCOCC1` (centres undefined)?
mHTT-CaM PPI inh: -5; Pf apPOL block: -2

Results for Cc1cccc(C(=O)N2CCCC(C(=O)Nc3ccc(N4CCC(C)CC4)cc3)C2)c1 (centres undefined) ?
mHTT-CaM PPI inh: 46; Pf apPOL block: -8

What do the screens show for `CN(C)c1ccc(NC(=O)c2cc3ccccc3o2)cc1`?
mHTT-CaM PPI inh: 60*; Pf apPOL block: -4

What do the screens show for `Cc1ccc(C2C=C(c3cccc(Br)c3)Nc3ncnn32)cc1` (centres undefined)?
mHTT-CaM PPI inh: 14; Pf apPOL block: -8

Results for O=C(c1cn2c(n1)COCC2)N1CCC(Cc2ccccc2)CC1 ?
mHTT-CaM PPI inh: 35; Pf apPOL block: -5

What do the screens show for `CCOC(=O)C1CCN(CC(O)COc2ccc(C34CC5CC(CC(C5)C3)C4)cc2)CC1` (centres undefined)?
mHTT-CaM PPI inh: 30; Pf apPOL block: -2

How did N#Cc1cc(Cc2ccc(N)c(C#N)c2)ccc1N do in these assays?
mHTT-CaM PPI inh: 2; Pf apPOL block: -38

How did O=C1C=C(Cl)CC(c2ccc(C(F)(F)F)cc2)C1 (centres undefined) do in these assays?
Pf apPOL block: -18

Results for CSc1nc(N)nc(SC/C=C/c2ccccc2)c1C#N ?
mHTT-CaM PPI inh: -8; Pf apPOL block: -1

What do the screens show for `CC12CC(NC(=O)N1Cc1ccccc1)c1cc(Br)ccc1O2` (centres undefined)?
mHTT-CaM PPI inh: 10; Pf apPOL block: 3

Results for CC(=O)N1CCC2(CC1)N=C(c1ccc3c(c1)OCO3)CC(c1cc(Cl)ccc1O)N2 (centres undefined) ?
mHTT-CaM PPI inh: 79*; Pf apPOL block: 1

How did COc1ccc2[nH]cc(CCN3CC(C(=O)Nc4ccc(C)c(Cl)c4)CC3=O)c2c1 (centres undefined) do in these assays?
mHTT-CaM PPI inh: 75*; Pf apPOL block: 5

What do the screens show for `CCc1ccc(NC(=O)N2CCC3(CC2)Nc2cc(F)ccc2-n2cccc23)cc1`?
mHTT-CaM PPI inh: 72*; Pf apPOL block: -3

Results for O=C(Nc1ccccc1)c1cc([N+](=O)[O-])cc2c1-c1ccc([N+](=O)[O-])cc1C2=O ?
mHTT-CaM PPI inh: -5; Pf apPOL block: -4

How did COc1cccc(CNC(=O)CC2CCN(C(=O)c3ccc(C)cc3)CC2)c1 do in these assays?
mHTT-CaM PPI inh: 10; Pf apPOL block: -4

What do the screens show for `CCOc1ccccc1NC(=O)N1CC2CCCN2c2ccccc21` (centres undefined)?
mHTT-CaM PPI inh: 80*; Pf apPOL block: 1

Results for Cc1ccccc1NC(=O)Cn1c(=O)n(CCC(=O)NCc2ccccc2)c(=O)c2sccc21 ?
mHTT-CaM PPI inh: 0; Pf apPOL block: -1

How did O=C(Nc1c2c(nn1-c1cccc(Cl)c1)CSC2)c1ccco1 do in these assays?
mHTT-CaM PPI inh: 67*; Pf apPOL block: -1

What do the screens show for `O=C(Nc1nccs1)c1ccc2nc(-c3ccco3)c(-c3ccco3)nc2c1`?
mHTT-CaM PPI inh: 93*; Pf apPOL block: 2

Results for CCc1[nH]nc(-c2cccc(OC)c2)c1NC(=O)C1CCCC1 ?
mHTT-CaM PPI inh: 18; Pf apPOL block: 3

Results for CNC(=O)N1CCc2ccc(C(=O)NCC(C)C)cc21 ?
mHTT-CaM PPI inh: -5; Pf apPOL block: -2

What do the screens show for `O=C(O)c1ccc2c(c1)C1C=CCC1C(c1ccccc1[N+](=O)[O-])N2` (centres undefined)?
mHTT-CaM PPI inh: 53*; Pf apPOL block: -19

How did COc1ccc(N2CCN3c4ccccc4CC(C(=O)N4CCOCC4)C3C2)cc1 (centres undefined) do in these assays?
mHTT-CaM PPI inh: 56*; Pf apPOL block: -2

How did O=C(c1ccc(C(F)(F)F)cc1)N1CCN(c2nnc3ccccn23)CC1 do in these assays?
mHTT-CaM PPI inh: -2; Pf apPOL block: 0

Results for O=C1CC(NS(=O)(=O)c2ccc3ccccc3c2)CN1 (centres undefined) ?
mHTT-CaM PPI inh: -8; Pf apPOL block: -1

What do the screens show for `CC(=O)Nc1nc(CC(C)C)cc(-c2cccc(Br)c2)c1C#N`?
mHTT-CaM PPI inh: 14; Pf apPOL block: 4

What do the screens show for `CCOc1cc([N+](=O)[O-])cc(C=Nc2ccc3ncccc3c2)c1O`?
mHTT-CaM PPI inh: 32; Pf apPOL block: -2

How did COCCCNC(=O)C1CSCCC(=O)N1 (centres undefined) do in these assays?
mHTT-CaM PPI inh: 1; Pf apPOL block: -1

What do the screens show for `Cc1ccc(-c2n[nH]c3c2CN(C(=O)NCc2ccco2)CC3)cc1`?
mHTT-CaM PPI inh: 64*; Pf apPOL block: -1

What do the screens show for `COc1ccc(-c2cc3nc4c(c(=O)n3[nH]2)CCN(S(=O)(=O)c2cccs2)C4)cc1`?
mHTT-CaM PPI inh: 30; Pf apPOL block: -7

What do the screens show for `O=C(COc1ccccc1)Nc1ccn(-c2ccccc2)n1`?
mHTT-CaM PPI inh: 3; Pf apPOL block: 5

What do the screens show for `COc1ccc2[nH]cc(CCN3CC(C(=O)Nc4ccc(F)c(Cl)c4)CC3=O)c2c1` (centres undefined)?
mHTT-CaM PPI inh: 55*; Pf apPOL block: -2

Results for O=[N+]([O-])c1cc(C=Nc2c(-c3ccco3)nc3ccccn23)c(Cl)cc1Cl ?
mHTT-CaM PPI inh: 23; Pf apPOL block: 6

How did Cc1[nH]nc(-c2ccc(O)c(O)c2O)c1Oc1ccccc1 do in these assays?
mHTT-CaM PPI inh: 97*; Pf apPOL block: -6

How did COC(=O)c1ccc(NC(=O)C2Oc3ccccc3NC2=O)cc1 (centres undefined) do in these assays?
mHTT-CaM PPI inh: 32; Pf apPOL block: -1

Results for COc1cccc(-c2nc(C3CCN(C(=O)c4ccccc4)CC3)no2)c1 ?
mHTT-CaM PPI inh: 13; Pf apPOL block: 0

What do the screens show for `CCN(CC)CCNC(=O)CC1CCN(C(=O)c2[nH]c(C)c(C)c2C)CC1`?
mHTT-CaM PPI inh: 3; Pf apPOL block: -2

How did CCC(=O)NC(c1ccc(Cl)cc1)c1ccc2cccnc2c1O (centres undefined) do in these assays?
mHTT-CaM PPI inh: 100*; Pf apPOL block: -3

Results for COc1ccc(C(C)NC(=O)CN(c2ccc([N+](=O)[O-])cc2)S(=O)(=O)c2ccccc2)cc1 (centres undefined) ?
mHTT-CaM PPI inh: 13; Pf apPOL block: 1

How did O=C(c1ccccc1Cl)c1coc2ccc(Cl)cc2c1=O do in these assays?
mHTT-CaM PPI inh: 98*; Pf apPOL block: 1

How did O=c1[nH]c2ccc(Cl)cc2c(-c2ccccc2)c1C1=NOC(c2ccccc2)C1 (centres undefined) do in these assays?
mHTT-CaM PPI inh: 100*; Pf apPOL block: -10

How did O=C(NCC1OCCc2ccccc21)C(=O)N1CCCCC1 (centres undefined) do in these assays?
mHTT-CaM PPI inh: -1; Pf apPOL block: -36

Results for CCc1ccc(NC(=O)N2CCc3c(c(COCc4cccc(F)c4)nn3C)C2)cc1 ?
mHTT-CaM PPI inh: 23; Pf apPOL block: 0

What do the screens show for `CCC(=O)N1N=C(CC)CC1(O)c1ccc(Br)cc1` (centres undefined)?
mHTT-CaM PPI inh: 6; Pf apPOL block: -4

How did COc1cccc(CN2CCc3nc(N4CCCC4)ncc3C2)c1OC do in these assays?
mHTT-CaM PPI inh: 88*; Pf apPOL block: 4

Results for O=C(C1CC(c2ccc(F)cc2)=NO1)N1CCC(Cc2ccccc2)CC1 (centres undefined) ?
mHTT-CaM PPI inh: -12; Pf apPOL block: -6

What do the screens show for `CC(C)(C)n1nc2c(c1NC(=O)CCc1ccccc1)CSC2`?
mHTT-CaM PPI inh: 3; Pf apPOL block: 0

How did COc1ccc(C2=COC3(CCCN(C(=O)C4CCCCC4)C3)C2)cc1 (centres undefined) do in these assays?
mHTT-CaM PPI inh: -21; Pf apPOL block: -4
